Laboratory results published in PubChem BioAssay (Tox21).
Inconclusive results are not listed. Unmarked numbers belong to inactive results. Calls come from the whole dose curve; as a rule, active = well fitted cell-killing curve with a large enough effect in the repeat runs; inconclusive = weak or mixed curves, or effect the other way; inactive = flat fitted curve, though single readings scatter.

Assay: qHTS assay to identify small molecule agonists of the sonic hedgehog signaling (Shh) pathway - cell viability counter screen (AID 1259366); note: nearly all actives have a fitted effect of over 50% in size
Conditions: NIH/3T3 Gli1-Luc viability, CellTiter-Fluor, 24 h; series mostly up to 92.4 µM; viability change, negative = cytotoxic: at the top concentration
Source text: National Center for Advancing Translational Sciences [NCATS]
NIH Chemical Genomics Center [NCGC]
U.S. Environmental Protection Agency [EPA]
National Institutes of Environmental Health Sciences [NIEHS]
National Toxicology Program [NTP]
U.S. Food and Drug Administration [FDA]
The sonic hedgehog (Shh) pathway is essential for normal embryonic development. Dysregulation of the Shh pathway can cause severe developmental defects in organs. Therefore chemicals that interfere with the pathway are potential developmental toxicants. A cell line designated 3T3Gli1-Luc (DMB/OARSA/CFSAN/FDA, Laurel, MD), a NIH/3T3 derived clone containing stably integrated Gli1-Luc reporter is used to detect chemical interference of the Shh pathway, by changes in the expression of the firefly Luc gene under the control of the Gli1 transcriptional response element. This cell line was used to screen Tox21 libraries for identifying and prioritizing the potential developmental toxicants that interfere Shh pathway. The cytotoxicity of the compounds was tested in parallel by measuring the cell viability using CellTiter-Fluor assay system (Promega, Madison, WI) in the same wells.
Tox21 Assay Protocol Summary:
3T3 Gli1-Luc cells were dispensed at 2,000 per well in 5uL of culture medium into white solid bottom 1536-well plates (Greiner Bio-One, Monroe, NC) using a Multidrop Combi (Thermo Scientific, Waltham, MA) dispenser. The assay plates were incubated at 37 C and 5% CO2 for 4hr, and then 23nL of compounds dissolved in DMSO and positive control were transferred using a Pintool station (Wako, San Diego, CA). The assay plates were incubated at 37C and 5% CO2 for 24hr. For viability read, after 23hr of compound treatment, 1uL of CellTiter-Fluor reagent (Promega Corporation, Madison, WI) was added to each well of the assay plates using Flying Reagent Dispenser (FRD, Aurora Discovery, San Diego, CA) and incubated the assay plates at 37C for 1hr. The fluorescence signal was quantified using a ViewLux plate reader (Perkin Elmer, Shelton, CT).
% is set by controls: 0 for no effect and ±100 for the full control effect.

| Structure (SMILES) | viability change, negative = cytotoxic |
| --- | --- |
| O=C(O)/C=C/c1ccc(/C=C/C(=O)O)cc1 | 0.75% [at 42.5 µM] |
| NC(CS)C(=O)O (stereo not given) | 0.0953% [at 42.5 µM] |
| Cc1cc(C)c(NC(=O)CN(CC(=O)O)CC(=O)O)c(C)c1Br | 1.17% [at 42.5 µM] |
| CC(C)(C)C(=O)/C=C/c1ccc(Cl)cc1 | 2.92% |
| CC(=O)c1ccc(C)cc1 | 3.13% |
| CC(C)CCOC(=O)CC(C)C | 5.32% |
| C=C[Si](OC)(OC)OC | 4.89% |
| NCC[C@H](O)C(=O)N[C@@H]1C[C@H](N)[C@@H](O[C@H]2O[C@H](CN)[C@@H](O)[C@H](O)[C@H]2O)[C@H](O)[C@H]1O[C@H]1O[C@H](CO)[C@@H](O)[C@H](N)[C@H]1O | 2.12% [at 0.349 µM] |
| CC(C)(O)Cc1ccccc1 | -3.83% |
| C=C(C)[C@@H]1CCC2=CC(=O)C[C@@H](C)[C@]2(C)C1 | -6.18% |
| COc1ccc2cc(C=O)ccc2c1 | -3.06% [at 42.5 µM] |
| CC(C)=CC(=O)O | 1.45% |
| C=C(C)C(=O)NCCC[N+](C)(C)C | 1.06% |
| CN(C)C(=O)Nc1ccccc1 | 1.47% |
| CC(C)(O)C(=O)c1ccc(OCCO)cc1 | 2.98% |
| C=CCOc1nc(OCC=C)nc(OCC=C)n1 | 5.47% |
| CCC(=O)Nc1cccc(N)c1 | 3.08% |
| C1=C\CC/C=C\CC/C=C\CC/1 | 2.39% |
| Cn1ccc2cc3c(cc21)CCN3C(=O)Nc1cccnc1 | 4.12% [at 19 µM] |
| CC(=O)CCc1ccc(O)cc1 | -0.929% |

| Structure (SMILES) | viability change, negative = cytotoxic |
| --- | --- |
| CC(=O)NC(Cc1ccccc1)C(=O)O (stereo not given) | 0.713% [at 42.5 µM] |
| CC1=CCC2C(C1)C2(C)C (stereo not given) | -6.08% |
| C=CC(=O)N1CCOCC1 | -7.15% |
| Cc1ccc(Nc2ccc(O)c3c2C(=O)c2ccccc2C3=O)cc1 | -0.433% |
| N[C@@H](CS)C(=O)O | 3.84% |
| NCCN1CCNC1=O | -4.27% |
| CCN1CCCC1CNC(=O)c1cc(S(N)(=O)=O)ccc1OC (stereo not given) | -7.98% |
| COc1cc(O)cc(O)c1 | -13.2% [at 42.5 µM] |
| C=CCn1c(=O)n([C@@H]2O[C@H](CO)[C@@H](O)[C@H]2O)c2nc(N)[nH]c(=O)c21 | 4.98% [at 42.5 µM] |
| C1COCCO1 | -5.3% |
| C[C@H]1O[C@@H](n2cc(F)c(=O)[nH]c2=O)[C@H](O)[C@@H]1O | 1.53% [at 42.5 µM] |
| NC(=O)c1ncn([C@@H]2O[C@H](CO)[C@@H](O)[C@H]2O)c1N | -2.19% [at 42.5 µM] |
| C#CC(C)(O)CC(C)C (stereo not given) | 7.47% |
| Nc1ncnc2c1ncn2Cc1c(F)cccc1Cl | 3.73% [at 42.5 µM] |
| O=C1C(CCS(=O)c2ccccc2)C(=O)N(c2ccccc2)N1c1ccccc1 (stereo not given) | 1.26% [at 42.5 µM] |
| c1ccc(CCCc2ccccn2)cc1 | -3.51% |
| CCC(=O)c1cccc(Cl)c1 | -4.1% |
| CC(C)c1cccc(O)c1 | 0.997% |
| O=Cc1ccccc1[N+](=O)[O-] | -3.93% |
| O=C(O)c1ccccc1S | 0.671% [at 42.5 µM] |
